Screens deposited in PubChem BioAssay by National Center for Advancing Translational Sciences (NCATS).
D2 PAM-1: D2 dopamine receptor (human) potentiation; P14416; HEK293 T-REx D2, calcium flux, EC20 dopamine potentiation; potentiation, % at 10 µM; 0.34% of 340,000 active; AID 485347;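 active = potentiation over 3 SD above the plate norm, cut at about 30% in these data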
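Potentiation of an EC20 dopamine calcium response measured kinetically over 180 s, after a preceding 180 s compound-only read flagging agonists. Cells: inducible Hek293 Trex D2 line, 4000/well, cultured overnight at 30 C before dye loading.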
LDHA block: blocks human lactate dehydrogenase A; P00338; purified LDHA, NADH/diaphorase-resazurin fluorescence; stronger effect = lower value; activity change, % (values are at about 110 or 230 µM); 0.15% of 480,000 active; AID 1347041; in the data active = activity change below about -30%; inconclusive = mostly about -25% to -30%
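Enzyme activity of human lactate dehydrogenase 5 (2 nM; 0.06 mM NADH, 0.2 mM pyruvate, 5 min, RT) is measured via a resazurin/diaphorase fluorescence readout of residual NADH.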
D2 antagonist: antagonists of human D2 dopamine receptor; P14416; HEK293 TREx D2 cells, calcium flux, dopamine EC80; 2% of 340,000 active; inhibition, % at 10 µM; AID 485344; in the data active = inhibition above about 30%; inactive = below that, where a call was filed
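Cells plated overnight at 30 C with tetracycline; no-wash calcium dye, 30–90 min RT; 10 s baseline; compound pinned; 180 s read; EC80 dopamine added; another 180 s read.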
D2 PAM-2: human D2 receptor positive allosteric modulation; 0.23% of 360,000 active; P14416; potentiation, % (no concentration beside the values); DiscoveRx D2 beta-arrestin cells, luminescence, 90 min; 100% = 57 uM dopamine signal; AID 624464; in the data active = potentiation above about 50%; inconclusive = mostly about 30% to 49%
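PathHunter D2 cells, attached overnight at 37 deg C, received compound in DMSO plus dopamine at EC20 (50 nM final) for 90 min at 37 deg C. Beta-arrestin recruitment was read as luminescence after 1 h with detection reagent at ambient temperature.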
D2 ag-1: human D2 receptor agonism in beta-arrestin assay. P14416. DiscoveRx PathHunter D2 beta-arrestin, luminescence, 90 min; 100% = 57 uM dopamine signal. activation, % (concentration not given with the values). 0.084% of 360,000 active. AID 624465; in the data active = activation above about 40%; inconclusive = between about 15% and that limit
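DiscoveRx PathHunter D2 beta-arrestin cells (2,100/well) attached overnight, then compound-stimulated 90 min at 37 C in HBSS/10 mM HEPES/0.1% Tween-20 buffer; beta-galactosidase complementation read by luminescence after 1 h at ambient temperature. Dopamine 57 uM final (EC100) as control.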
D2 ag-2: agonists of human D2 dopamine receptor. HEK293 T-REx D2 cells, calcium flux agonist mode. 0.53% of 340,000 active. activation, % at 2 µM. P14416;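 active = activation over 3 SD above normal in the single-dose calcium agonist read, cut at about 30% in these data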
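Calcium-flux readout, 1 cycle/sec over 180 s following compound pin transfer, in inducible HEK293 Trex D2 cells (force-coupled); dopamine controls included. Positive calcium responses during this window marked compounds as potential agonists.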
D3 ag: activates human D3 dopamine receptor beta-arrestin recruitment | shares compounds with D2 ag-2 | DiscoveRx D3 beta-arrestin cells, luminescence, 90 min | Potency, µM (titrated, usually from 76.9 µM), actives largely listed as activators | 4% of 2,300 active | AID 720506; also: nearly all actives have a fitted effect of over 70% in size
Target sequence (P35462 whole entry, looked up): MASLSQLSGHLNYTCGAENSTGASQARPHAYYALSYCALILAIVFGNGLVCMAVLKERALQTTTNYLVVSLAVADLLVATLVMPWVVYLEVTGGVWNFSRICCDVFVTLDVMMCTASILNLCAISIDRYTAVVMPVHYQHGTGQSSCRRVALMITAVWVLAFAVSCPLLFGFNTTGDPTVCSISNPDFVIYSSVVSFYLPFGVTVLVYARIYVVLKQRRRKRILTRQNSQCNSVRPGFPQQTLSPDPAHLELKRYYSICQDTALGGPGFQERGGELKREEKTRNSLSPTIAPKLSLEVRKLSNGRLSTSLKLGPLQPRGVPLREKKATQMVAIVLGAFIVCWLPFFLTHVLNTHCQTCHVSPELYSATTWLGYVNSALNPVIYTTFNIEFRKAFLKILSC
D2 ag-3: activates human D2 dopamine receptor in D3 counterscreen | shares compounds with D2 ag-2 | DiscoveRx PathHunter D2 beta-arrestin, luminescence, 90 min; response scale: percent relative to full dopamine signal | Potency, µM (doses to about 76.9 µM), actives largely listed as activators | 5.9% of 2,300 active | AID 720507; also: nearly all actives have a fitted effect of over 70% in size
A number is an active result; – = inactive; ? = inconclusive; · = no result given; ! = not confirmed by another sample. Sampled rows, rich in hits. Any-hit rate of the full collection: about 2.1%. Unless noted, calls follow the shape of the dose curve; as a rule, active = well fitted activation curve with a large enough effect; inconclusive = small, poorly fitted or top-dose-only effect; inactive = flat fitted curve, though single readings scatter.

SMILES	D2 PAM-1	LDHA block	D2 antagonist	D2 PAM-2	D2 ag-1	D2 ag-2	D3 ag	D2 ag-3
CC(NCc1ccc(S(N)(=O)=O)cc1)C(=O)N1CCc2ccccc21 (stereo not drawn)	–	–	–	–	–	–	·	·
COc1ccccc1NC(=O)Nc1nc(C(N)C(C)C)cs1 (stereo not drawn)	·	–	·	–	–	·	·	·
CCOC(=O)C1CCN(Cc2cnc(Oc3ccc(N)cc3)s2)CC1	–	–	67	–	?	76	–	?
Cc1ccc(S(=O)(=O)N2CCN(C(=O)COC(=O)CNC(=O)c3ccc(Cl)cc3Cl)CC2)c(C)c1	·	–	·	–	–	·	·	·
S=C(NCCc1ccc(Cl)cc1Cl)NC1CC2CCC1C2 (stereo not drawn)	·	–	·	·	·	·	·	·
C(=C\c1ccccc1)/CN1CCN(Cc2ccc3c(c2)OCO3)CC1	–	–	–	–	–	–	·	·
Cc1cccc(C(=O)C(Cl)C(=O)c2cccc(C)c2)c1	·	–	·	·	·	·	·	·
CCOC(=O)c1cc2cc(NC(=O)C3CC(=O)Nc4ccccc43)ccc2s1 (stereo not drawn)	·	–	·	·	·	·	·	·
CC(C)c1ccc(/C=C2\Oc3cc(OS(C)(=O)=O)ccc3C2=O)cc1	·	–	·	·	·	·	·	·
Cc1sc2nc(CSC(C)C(=O)Nc3ccc(C#N)cc3)[nH]c(=O)c2c1C (stereo not drawn)	–	–	–	–	–	–	·	·
O=C1CCC(C(=O)N2CCN(c3ccccc3)CC2)CN1CC1CCCCC1 (stereo not drawn)	–	–	–	–	–	61.7	–	?
COC(=O)c1sc(NC(=O)CN2CCc3ccccc32)c(C(=O)OC)c1C	·	–	·	·	·	·	·	·
CC1(C)Cc2c(sc(/N=C/N3CCCCCC3)c2C#N)C(C)(C)N1	–	–	–	–	–	–	·	·
N#CC1(NC(=O)CN2CCc3ccccc3C2)CCCC1	–	–	–	–	–	–	–	–
COC(=O)C1=CN(Cc2ccc(OC)cc2)C=C(C(=O)OC)C1c1cc(OC)c(OC)c(OC)c1	–	–	–	–	–	–	·	·
CN(C)c1cccc(C(=O)Nc2ccc(CC#N)cc2)c1	·	–	·	·	·	·	·	·
CCCN(CCC)CCCNC(=S)Nc1ccc2nc(N3CCN(CC)CC3)cc(C)c2c1	–	–	–	–	–	–	–	–
O=C(c1cccs1)N1CCN(CCc2ccccc2)CC1	–	–	42	–	–	43	–	–
O=C(CN1CCN(c2ncccn2)CC1)NCc1ccccc1	–	–	–	–	–	50	–	–
O=C(O)CNC(=O)c1ccccc1Br	–	–	40	–	–	–	–	–
Cc1ccccc1NC(=O)CN1CCc2ccccc2C1	–	–	40	–	?	68	?	?
COC(=O)C1CCN(Cc2cn(-c3ccccc3)nc2-c2ccc3c(c2)OCO3)CC1	–	–	81.9	–	–	41.4	–	–
CCOC(=O)C1CCN(Cc2cccc(Oc3ccc(Cl)cc3)c2)CC1	–	–	72	–	?	62	?	40µM
COCCN(C(=O)C1CCN(C(=O)c2ccccc2C)CC1)c1c(N)n(CC(C)C)c(=O)[nH]c1=O	–	-47	–	–	–	–	–	–
CCOC(=O)N1CCC(N2CCN(c3ccccc3)CC2)CC1	–	–	74	–	?	45	?	?
SMILES	D2 PAM-1	LDHA block	D2 antagonist	D2 PAM-2	D2 ag-1	D2 ag-2	D3 ag	D2 ag-3
CCc1ccc2oc(=O)cc(CN3CCN(c4ccccc4)CC3)c2c1	·	–	·	·	·	·	·	·
CN(CC(=O)Nc1ccc(F)cc1)C(=O)c1ccc(-n2cccc2)cc1	·	–	·	·	·	·	·	·
O=C(c1ccc(Oc2ccc([N+](=O)[O-])cc2)cc1)N1CCCCCC1	–	–	–	–	–	–	·	·
CCOC(=O)N1CCC(N2CCCC(C(=O)c3cccc(OC)c3)C2)CC1 (stereo not drawn)	–	–	40	–	–	50	–	–
COc1ccc(OC)c(NC(=O)NCCN2CCN(c3ccccc3)CC2)c1	–	–	–	–	–	–	·	·
Cc1cc(C)n2c(SCC(=O)N(C)C3CCS(=O)(=O)C3)nnc2n1 (stereo not drawn)	–	–	–	–	–	60	–	–
CCOC(=O)c1c(C)n(C)c2ccc(OCC(O)CNCCc3ccccc3)cc12 (stereo not drawn)	–	–	31	–	–	–	–	–
O=C(Nn1cnc2ccccc2c1=O)c1ccc(Br)cc1	–	–	–	–	–	43	–	–
Cc1cccc(C(=O)NCCN2CCN(c3ccccc3)CC2)c1	–	–	90.8	–	–	48.7	?	–
NC(=O)C1(N2CCCCC2)CCN(Cc2ccc(F)cc2)CC1	–	–	–	–	–	–	·	·
CCCCn1c(=O)n(CC(=O)Nc2cccc(F)c2)c(=O)c2c1ncn2Cc1ccco1	·	–	·	·	·	·	·	·
CC1(C)NC(=O)N(CC(=O)N2CCN(S(=O)(=O)c3cc(Cl)ccc3Cl)CC2)C1=O	–	–	·	–	–	·	–	–
O=C(O)c1ccc(S(=O)(=O)c2ccc3c(c2)C(=O)N(c2ccc(O)cc2)C3=O)cc1	–	–	–	–	–	61	–	–
CCOc1ccc(-n2c(=S)sc3c(=O)[nH]c(SCC(=O)NCc4ccco4)nc32)cc1	–	–	45.2	–	–	–	–	–
CC(C(O)c1ccc(O)cc1)N1CCC(Cc2ccccc2)CC1 (stereo not drawn)	–	–	77	–	–	33!	–	–
CN(C(=O)CSc1nnc(-c2ccccc2)n1C)C1CCS(=O)(=O)C1 (stereo not drawn)	–	–	–	–	–	–	·	·
COc1ccccc1N(CC(O)CN1C(=O)NC(C)(C)C1=O)S(=O)(=O)c1ccc(C)cc1 (stereo not drawn)	–	–	–	–	–	–	·	·
Cc1cccc(N(Cc2ccccc2)C(=O)C2CCN(C(=O)c3ccccc3C)CC2)c1	–	–	–	–	–	–	–	–
Cc1ccc(CSCC(=O)N2CCN(Cc3ccc4c(c3)OCO4)CC2)cc1	–	–	–	–	–	45	–	–
Cc1ccc(C(=O)/C=C/Nc2ccc(S(=O)(=O)Nc3cc(C)nc(C)n3)cc2)cc1	–	–	–	–	–	–	–	–
CCCCN(Cc1ccccc1)c1ccc(C(=O)O)cc1NS(=O)(=O)c1ccc(C(C)=O)cc1	·	–	·	·	·	·	·	·
Cc1cccc(-n2nnnc2SCc2cc(=O)oc3cc(O)ccc23)c1	·	–	·	·	·	·	·	·
COCCn1c2c(c(=O)[nH]c1=O)C(c1ccccc1Cl)C1=C(N2)c2ccccc2C1=O (stereo not drawn)	·	–	·	·	·	·	·	·
c1ccc(N2CCN(Cc3cn4ccccc4n3)CC2)cc1	–	–	37	–	–	70	–	–
